Measured values: the supplement of paper PMC6411743
± gives the standard deviation of the averaged measurements. Targets with the largest changes are over-represented here; the source holds about 6,200 in all.

Compound: Nc1ncnc2c1ncn2[C@@H]1O[C@H](COP(=O)(O)OP(=O)(O)NP(=O)(O)O)[C@@H](O)[C@H]1O [adenylyl imidodiphosphate]
Assay: NP40-soluble protein abundance relative to vehicle (solubility fold change) (ratio); higher = more soluble protein in presence of AMP-PNP
Outline: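 Crude Jurkat lysate, prepared by Dounce homogenisation, was exposed to eight concentrations from 0.1 to 10 mM for 10 min at room temperature and then 3 min at 37 °C. Solubilisation used 0.8% NP40 with benzonase for 60 min at 4 °C, followed by ultracentrifugation and TMT labelling of the supernatant for LC-MS/MS. After vsn normalisation of intensities, each value is the fold change against the detergent-processed vehicle within each replicate, across three independent experiments.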

UniProt Q15599, sequence (Q15599 whole entry): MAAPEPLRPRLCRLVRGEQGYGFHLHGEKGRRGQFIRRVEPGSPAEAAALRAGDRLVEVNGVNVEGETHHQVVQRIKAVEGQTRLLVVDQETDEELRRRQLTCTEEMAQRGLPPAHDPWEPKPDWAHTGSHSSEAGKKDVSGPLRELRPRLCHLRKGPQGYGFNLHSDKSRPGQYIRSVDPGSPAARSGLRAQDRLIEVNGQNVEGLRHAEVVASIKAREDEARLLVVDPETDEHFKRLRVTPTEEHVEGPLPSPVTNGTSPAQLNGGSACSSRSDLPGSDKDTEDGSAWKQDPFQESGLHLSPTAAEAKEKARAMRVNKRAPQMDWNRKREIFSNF
UniProt Q2NKX8, sequence (Q2NKX8 whole entry): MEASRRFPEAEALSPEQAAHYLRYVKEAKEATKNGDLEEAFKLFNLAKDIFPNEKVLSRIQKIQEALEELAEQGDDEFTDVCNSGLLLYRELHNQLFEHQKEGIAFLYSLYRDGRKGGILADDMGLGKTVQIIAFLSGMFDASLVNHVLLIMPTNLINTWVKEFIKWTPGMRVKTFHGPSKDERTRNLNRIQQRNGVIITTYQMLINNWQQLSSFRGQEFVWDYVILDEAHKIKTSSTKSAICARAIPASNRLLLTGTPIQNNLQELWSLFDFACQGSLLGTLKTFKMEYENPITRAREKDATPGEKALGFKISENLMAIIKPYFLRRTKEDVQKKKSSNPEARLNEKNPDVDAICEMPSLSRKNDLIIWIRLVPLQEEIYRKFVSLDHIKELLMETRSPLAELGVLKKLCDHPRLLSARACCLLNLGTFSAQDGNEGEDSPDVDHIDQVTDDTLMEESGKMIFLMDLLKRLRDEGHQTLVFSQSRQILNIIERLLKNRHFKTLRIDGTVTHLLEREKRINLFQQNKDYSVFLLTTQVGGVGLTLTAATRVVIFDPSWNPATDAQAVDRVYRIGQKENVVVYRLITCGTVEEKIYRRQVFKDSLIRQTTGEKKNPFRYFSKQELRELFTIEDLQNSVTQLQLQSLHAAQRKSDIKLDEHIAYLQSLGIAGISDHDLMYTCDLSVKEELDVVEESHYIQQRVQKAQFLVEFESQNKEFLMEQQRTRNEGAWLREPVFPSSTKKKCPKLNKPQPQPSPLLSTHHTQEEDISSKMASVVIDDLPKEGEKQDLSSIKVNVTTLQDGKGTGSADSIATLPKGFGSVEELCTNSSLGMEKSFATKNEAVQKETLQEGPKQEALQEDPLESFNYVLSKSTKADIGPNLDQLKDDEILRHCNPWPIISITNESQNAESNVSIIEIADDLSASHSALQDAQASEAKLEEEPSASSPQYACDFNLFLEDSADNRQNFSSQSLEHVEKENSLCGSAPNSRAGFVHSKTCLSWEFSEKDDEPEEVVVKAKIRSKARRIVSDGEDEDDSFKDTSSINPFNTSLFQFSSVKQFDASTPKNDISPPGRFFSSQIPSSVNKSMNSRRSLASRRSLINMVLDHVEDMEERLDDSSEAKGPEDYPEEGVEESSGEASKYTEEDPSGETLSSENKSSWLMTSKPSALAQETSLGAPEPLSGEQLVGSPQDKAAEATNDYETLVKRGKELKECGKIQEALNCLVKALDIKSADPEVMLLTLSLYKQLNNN
UniProt Q8NCL4, sequence (Q8NCL4 whole entry): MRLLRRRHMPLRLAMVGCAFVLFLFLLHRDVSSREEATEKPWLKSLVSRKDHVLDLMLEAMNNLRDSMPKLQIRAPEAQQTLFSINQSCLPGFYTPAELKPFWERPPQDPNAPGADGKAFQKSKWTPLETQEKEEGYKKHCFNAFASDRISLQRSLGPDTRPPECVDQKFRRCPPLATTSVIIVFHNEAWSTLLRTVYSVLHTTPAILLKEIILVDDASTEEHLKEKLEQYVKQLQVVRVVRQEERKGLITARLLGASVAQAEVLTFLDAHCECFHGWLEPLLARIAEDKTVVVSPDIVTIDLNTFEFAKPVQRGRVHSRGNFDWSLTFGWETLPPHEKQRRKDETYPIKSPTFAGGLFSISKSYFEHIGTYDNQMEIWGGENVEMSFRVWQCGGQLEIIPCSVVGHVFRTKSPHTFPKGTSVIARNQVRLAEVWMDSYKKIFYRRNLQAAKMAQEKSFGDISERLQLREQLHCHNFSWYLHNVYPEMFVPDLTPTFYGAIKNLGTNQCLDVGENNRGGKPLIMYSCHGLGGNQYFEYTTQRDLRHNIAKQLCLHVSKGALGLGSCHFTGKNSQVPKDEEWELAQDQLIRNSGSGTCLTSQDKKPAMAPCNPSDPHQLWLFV
UniProt Q13825, sequence (Q13825 whole entry): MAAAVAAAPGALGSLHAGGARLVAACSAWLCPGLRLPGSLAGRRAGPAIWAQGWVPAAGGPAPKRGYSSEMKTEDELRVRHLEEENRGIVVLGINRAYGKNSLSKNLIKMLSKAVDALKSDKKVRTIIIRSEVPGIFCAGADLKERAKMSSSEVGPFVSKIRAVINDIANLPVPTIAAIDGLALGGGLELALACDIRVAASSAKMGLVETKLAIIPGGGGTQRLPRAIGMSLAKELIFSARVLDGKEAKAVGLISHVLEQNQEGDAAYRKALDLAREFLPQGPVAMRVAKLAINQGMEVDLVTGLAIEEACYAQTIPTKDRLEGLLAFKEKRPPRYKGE
UniProt Q15006, sequence (Q15006 whole entry): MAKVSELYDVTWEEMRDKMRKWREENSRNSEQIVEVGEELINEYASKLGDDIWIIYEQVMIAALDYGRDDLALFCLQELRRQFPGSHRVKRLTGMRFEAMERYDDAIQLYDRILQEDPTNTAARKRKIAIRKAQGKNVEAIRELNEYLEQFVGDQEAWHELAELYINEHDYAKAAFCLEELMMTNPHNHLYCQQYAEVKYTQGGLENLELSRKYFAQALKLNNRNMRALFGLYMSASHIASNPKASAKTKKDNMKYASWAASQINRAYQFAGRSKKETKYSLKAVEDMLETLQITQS
UniProt Q14156, sequence (Q14156 whole entry): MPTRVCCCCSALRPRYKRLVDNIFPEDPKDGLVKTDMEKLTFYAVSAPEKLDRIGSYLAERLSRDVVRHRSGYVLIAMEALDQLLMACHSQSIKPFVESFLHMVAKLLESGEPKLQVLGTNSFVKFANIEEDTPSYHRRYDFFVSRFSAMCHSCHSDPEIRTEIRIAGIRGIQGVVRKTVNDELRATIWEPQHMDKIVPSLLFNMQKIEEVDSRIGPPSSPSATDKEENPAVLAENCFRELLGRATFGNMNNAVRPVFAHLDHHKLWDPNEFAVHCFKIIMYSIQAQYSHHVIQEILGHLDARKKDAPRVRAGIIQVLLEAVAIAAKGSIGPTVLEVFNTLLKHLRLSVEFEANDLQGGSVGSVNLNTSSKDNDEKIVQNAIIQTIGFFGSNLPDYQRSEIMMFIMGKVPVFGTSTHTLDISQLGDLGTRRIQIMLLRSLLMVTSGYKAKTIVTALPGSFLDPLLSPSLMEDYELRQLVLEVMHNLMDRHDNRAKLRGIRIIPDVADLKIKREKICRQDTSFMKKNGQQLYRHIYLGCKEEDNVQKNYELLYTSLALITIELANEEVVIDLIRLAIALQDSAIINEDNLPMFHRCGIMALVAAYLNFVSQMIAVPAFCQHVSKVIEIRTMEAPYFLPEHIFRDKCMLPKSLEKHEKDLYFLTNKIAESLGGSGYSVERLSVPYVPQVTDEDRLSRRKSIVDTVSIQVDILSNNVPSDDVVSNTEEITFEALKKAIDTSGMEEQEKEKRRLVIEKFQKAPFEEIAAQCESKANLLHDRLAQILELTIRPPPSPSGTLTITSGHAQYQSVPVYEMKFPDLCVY
UniProt Q16594, sequence (Q16594 whole entry): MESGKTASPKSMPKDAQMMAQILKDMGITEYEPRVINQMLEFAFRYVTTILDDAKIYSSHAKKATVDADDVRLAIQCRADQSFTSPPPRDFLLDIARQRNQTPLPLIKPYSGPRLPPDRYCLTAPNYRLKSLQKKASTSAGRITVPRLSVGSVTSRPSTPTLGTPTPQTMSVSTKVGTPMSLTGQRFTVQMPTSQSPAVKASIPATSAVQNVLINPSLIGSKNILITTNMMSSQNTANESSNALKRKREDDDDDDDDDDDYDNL
UniProt Q92562, sequence (Q92562 whole entry): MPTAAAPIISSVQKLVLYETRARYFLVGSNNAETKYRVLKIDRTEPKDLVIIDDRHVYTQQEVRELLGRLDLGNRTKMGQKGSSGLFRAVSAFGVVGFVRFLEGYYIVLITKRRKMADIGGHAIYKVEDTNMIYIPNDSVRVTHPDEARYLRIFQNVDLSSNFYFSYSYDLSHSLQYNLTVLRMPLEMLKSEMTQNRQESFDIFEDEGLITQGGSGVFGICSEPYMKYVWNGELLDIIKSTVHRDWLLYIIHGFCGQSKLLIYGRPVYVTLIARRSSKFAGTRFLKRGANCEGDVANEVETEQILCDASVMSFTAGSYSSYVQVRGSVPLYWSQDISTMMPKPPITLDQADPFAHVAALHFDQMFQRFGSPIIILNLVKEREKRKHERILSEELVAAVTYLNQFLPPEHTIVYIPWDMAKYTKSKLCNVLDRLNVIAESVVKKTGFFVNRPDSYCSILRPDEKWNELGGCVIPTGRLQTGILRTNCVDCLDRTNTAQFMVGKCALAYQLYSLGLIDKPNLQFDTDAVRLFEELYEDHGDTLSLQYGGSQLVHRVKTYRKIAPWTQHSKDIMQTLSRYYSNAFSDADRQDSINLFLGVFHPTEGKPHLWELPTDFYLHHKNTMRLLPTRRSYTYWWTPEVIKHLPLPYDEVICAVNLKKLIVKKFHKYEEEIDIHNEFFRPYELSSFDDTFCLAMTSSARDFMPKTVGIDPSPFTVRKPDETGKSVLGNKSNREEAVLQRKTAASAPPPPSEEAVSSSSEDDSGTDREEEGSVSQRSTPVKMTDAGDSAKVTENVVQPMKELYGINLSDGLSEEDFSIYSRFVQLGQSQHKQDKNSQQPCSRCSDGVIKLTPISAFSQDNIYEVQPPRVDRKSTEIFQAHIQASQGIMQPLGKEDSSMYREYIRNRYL
UniProt Q6IAA8, sequence (Q6IAA8 whole entry, one chain of several): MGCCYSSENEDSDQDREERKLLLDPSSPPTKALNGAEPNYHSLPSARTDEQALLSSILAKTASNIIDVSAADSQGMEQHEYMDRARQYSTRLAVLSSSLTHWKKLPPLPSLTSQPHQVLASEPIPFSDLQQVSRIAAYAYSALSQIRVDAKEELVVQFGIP

Target	NP40-soluble protein abundance (concentration: 1mM)	NP40-soluble protein abundance (concentration: 2mM)	NP40-soluble protein abundance (concentration: 4mM)	NP40-soluble protein abundance (concentration: 6mM)	NP40-soluble protein abundance (concentration: 8mM)	NP40-soluble protein abundance (concentration: 10mM)
CCDC6 (UniProt Q16204)	0.993 ± 0.023	1.06 ± 0.037	0.979 ± 0.041	0.957 ± 0.024	0.9475 ± 0.0034	0.916 ± 0.027
PPWD1 (UniProt Q96BP3)	0.984 ± 0.013	0.933 ± 0.087	1 ± 0.06	1.01 ± 0.037	1.04 ± 0.042	1.02 ± 0.036
UniProt Q16630-2|Q16630	1.067 ± 0.004	1.12 ± 0.043	1.149 ± 0.0081	1.22 ± 0.025	1.3 ± 0.017	1.51 ± 0.045
ARFGAP1 (UniProt Q8N6T3)	1.02 ± 0.021	1.02 ± 0.023	1.02 ± 0.016	1.02 ± 0.023	0.993 ± 0.018	1.01 ± 0.038
EHBP1L1 (UniProt Q8N3D4)	1.06 ± 0.028	1.11 ± 0.099	1.07 ± 0.11	1.02 ± 0.034	1.01 ± 0.059	1.01 ± 0.08
UniProt Q13362-2|Q13362-3|Q13362-4	0.982 ± 0.017	1.04 ± 0.036	0.989 ± 0.018	0.976 ± 0.036	0.948 ± 0.018	0.966 ± 0.043
PSME4 (UniProt Q14997)	0.9678 ± 0.0088	0.905 ± 0.072	0.968 ± 0.045	0.884 ± 0.075	0.925 ± 0.11	0.884 ± 0.11
GALNT6 (UniProt Q8NCL4)	1.005 ± 0.0084	0.9987 ± 0.0047	0.967 ± 0.011	1 ± 0.024	0.9866 ± 0.0025	1 ± 0.015
UniProt Q14444|Q14444-2	1.12 ± 0.041	1.22 ± 0.17	1.16 ± 0.064	1.19 ± 0.13	1.19 ± 0.094	1.25 ± 0.08
UniProt Q14156|Q14156-2	0.9764 ± 0.0041	0.961 ± 0.041	0.9737 ± 0.0064	0.952 ± 0.023	0.973 ± 0.015	0.953 ± 0.018
EIF4EBP1 (UniProt Q13541)	0.949 ± 0.016	1.032 ± 0.008	0.998 ± 0.1	0.9563 ± 0.0018	0.961 ± 0.059	0.96 ± 0.047
UniProt Q6RI45|Q6RI45-2|Q6RI45-3|Q6RI45-4|Q6RI45-5	0.999 ± 0.016	0.9969 ± 0.0018	0.986 ± 0.016	0.9818 ± 0.0045	1 ± 0.043	1 ± 0.022
UniProt Q14677|Q14677-2|Q14677-3	0.999 ± 0.026	1.03 ± 0.069	0.983 ± 0.052	1 ± 0.026	0.974 ± 0.03	1.03 ± 0.043
KBTBD7 (UniProt Q8WVZ9)	0.977 ± 0.014	0.9633 ± 0.004	0.959 ± 0.025	0.987 ± 0.01	1.03 ± 0.018	0.988 ± 0.03
NONO (UniProt Q15233)	1.09 ± 0.048	1.17 ± 0.064	1.22 ± 0.056	1.39 ± 0.12	1.45 ± 0.15	1.56 ± 0.18
PLA2G15 (UniProt Q8NCC3)	0.991 ± 0.013	0.975 ± 0.013	1.02 ± 0.03	0.986 ± 0.029	0.9922 ± 0.0084	0.979 ± 0.021
CMIP (UniProt Q8IY22)	0.986 ± 0.047	0.964 ± 0.031	0.942 ± 0.029	0.958 ± 0.046	0.935 ± 0.022	0.923 ± 0.043
UniProt Q15599|Q15599-2	1.01 ± 0.046	1.05 ± 0.042	1.04 ± 0.035	1.05 ± 0.038	1.04 ± 0.038	1.03 ± 0.045
TGFBRAP1 (UniProt Q8WUH2)	0.96 ± 0.042	0.89 ± 0.093	0.93 ± 0.048	0.895 ± 0.064	0.916 ± 0.047	0.889 ± 0.052
DNTTIP2 (UniProt Q5QJE6)	1.1 ± 0.036	1.2 ± 0.022	1.27 ± 0.06	1.34 ± 0.083	1.4 ± 0.12	1.53 ± 0.16
UniProt Q86VP1-2|Q86VP1-4|B8ZZD4	0.977 ± 0.039	1.01 ± 0.026	0.963 ± 0.024	0.935 ± 0.038	0.925 ± 0.033	0.936 ± 0.031
GTF3C6 (UniProt Q969F1)	1.04 ± 0.045	1.07 ± 0.042	1.04 ± 0.032	0.984 ± 0.018	0.99 ± 0.047	1.01 ± 0.035
GATAD2B (UniProt Q8WXI9)	1.01 ± 0.014	1.06 ± 0.046	1.024 ± 0.0076	1.01 ± 0.049	0.994 ± 0.035	1.02 ± 0.03
EMG1 (UniProt Q92979)	1.01 ± 0.03	1 ± 0.014	1.12 ± 0.087	1.19 ± 0.071	1.24 ± 0.096	1.26 ± 0.1
DDX51 (UniProt Q8N8A6)	1.06 ± 0.018	1.09 ± 0.02	1.15 ± 0.059	1.2 ± 0.038	1.24 ± 0.033	1.423 ± 0.014

Target	NP40-soluble protein abundance (concentration: 1mM)	NP40-soluble protein abundance (concentration: 2mM)	NP40-soluble protein abundance (concentration: 4mM)	NP40-soluble protein abundance (concentration: 6mM)	NP40-soluble protein abundance (concentration: 8mM)	NP40-soluble protein abundance (concentration: 10mM)
USP34 (UniProt Q70CQ2)	0.958 ± 0.032	0.925 ± 0.044	0.955 ± 0.026	0.885 ± 0.021	0.877 ± 0.033	0.873 ± 0.014
FIG4 (UniProt Q92562)	1 ± 0.022	1.04 ± 0.024	1.06 ± 0.04	1.02 ± 0.024	0.9942 ± 0.0076	0.9926 ± 0.0034
UniProt Q8IXQ5|Q8IXQ5-2|Q8IXQ5-5	0.984 ± 0.042	0.979 ± 0.018	0.974 ± 0.029	0.9744 ± 0.0094	0.983 ± 0.044	0.9769 ± 0.0044
DARS2 (UniProt Q6PI48)	0.939 ± 0.049	0.861 ± 0.12	0.924 ± 0.016	0.918 ± 0.036	0.942 ± 0.021	0.89 ± 0.012
UniProt Q15006	0.984 ± 0.018	0.9532 ± 0.0062	0.975 ± 0.044	0.989 ± 0.049	1.02 ± 0.028	1.02 ± 0.013
SF3A1 (UniProt Q15459)	1.02 ± 0.022	1.05 ± 0.05	1.02 ± 0.014	1.07 ± 0.031	1.07 ± 0.017	1.09 ± 0.031
UniProt Q13825|Q13825-2	0.995 ± 0.028	1.02 ± 0.025	1.04 ± 0.044	1.03 ± 0.015	1.04 ± 0.057	1.06 ± 0.025
IQGAP2 (UniProt Q13576)	0.956 ± 0.027	0.935 ± 0.022	0.94 ± 0.051	0.944 ± 0.029	0.926 ± 0.039	0.932 ± 0.038
PDCL (UniProt Q13371)	0.966 ± 0.026	0.973 ± 0.039	0.969 ± 0.056	0.932 ± 0.062	0.938 ± 0.083	0.928 ± 0.082
FAM117B (UniProt Q6P1L5)	0.99 ± 0.022	1.07 ± 0.04	1.01 ± 0.025	1.005 ± 0.01	0.9688 ± 0.0059	1.01 ± 0.022
CLYBL (UniProt Q8N0X4)	1.01 ± 0.016	0.978 ± 0.013	1 ± 0.02	0.982 ± 0.043	0.9692 ± 0.0037	0.9819 ± 0.0062
UniProt Q7L0J3|Q7L0J3-2	1 ± 0.032	1.05 ± 0.072	1.03 ± 0.031	1.02 ± 0.025	1.03 ± 0.033	1.02 ± 0.028
UniProt Q8WZA0|Q8WZA0-2	0.969 ± 0.052	0.957 ± 0.0098	0.928 ± 0.059	0.912 ± 0.044	0.921 ± 0.034	0.859 ± 0.054
THOC5 (UniProt Q13769)	1.36 ± 0.17	1.42 ± 0.23	1.65 ± 0.35	1.84 ± 0.54	2.03 ± 0.65	2.16 ± 0.88
UniProt Q6IAA8|F5GX19|F5H3Y3|F5H479|H0YFI1	1.02 ± 0.025	1.04 ± 0.028	1.04 ± 0.047	0.992 ± 0.051	0.975 ± 0.017	0.966 ± 0.035
UniProt Q6PI47	0.873 ± 0.06	0.905 ± 0.046	0.947 ± 0.051	1 ± 0.023	1.08 ± 0.047	1.1 ± 0.064
NUBPL (UniProt Q8TB37)	1 ± 0.045	1.01 ± 0.057	1.02 ± 0.05	1.06 ± 0.092	1.03 ± 0.092	1.05 ± 0.076
ERCC6L (UniProt Q2NKX8)	0.998 ± 0.022	1.01 ± 0.036	0.993 ± 0.04	0.95 ± 0.032	0.942 ± 0.045	0.949 ± 0.064
UniProt Q8IYB5-2|Q8IYB5-3	0.988 ± 0.028	0.986 ± 0.011	1.01 ± 0.031	0.995 ± 0.038	0.995 ± 0.025	1.01 ± 0.015
TAF9 (UniProt Q16594)	1.009 ± 0.0054	1.04 ± 0.02	1.01 ± 0.018	1.01 ± 0.018	1.03 ± 0.016	1.05 ± 0.039
CBLL1 (UniProt Q75N03)	1 ± 0.01	1.04 ± 0.022	1.03 ± 0.045	0.995 ± 0.015	0.976 ± 0.014	0.985 ± 0.016
UniProt Q8NBP0|Q8NBP0-2	0.998 ± 0.019	0.97 ± 0.025	0.9847 ± 0.0052	0.984 ± 0.025	0.992 ± 0.032	0.991 ± 0.027
UniProt Q16666|Q16666-2	1.06 ± 0.052	1.11 ± 0.023	1.22 ± 0.069	1.43 ± 0.14	1.49 ± 0.14	1.53 ± 0.19
PRPF4B (UniProt Q13523)	1.02 ± 0.02	1.01 ± 0.048	1.1 ± 0.037	1.2 ± 0.032	1.26 ± 0.042	1.34 ± 0.067
EIF3A (UniProt Q14152)	1.05 ± 0.029	1.08 ± 0.044	1.12 ± 0.087	1.19 ± 0.12	1.25 ± 0.12	1.38 ± 0.19
